Source: PubChem BioAssay (several laboratories)
An excerpt weighted towards active compounds, which were near 2.7% of everything screened.
HIF-2a inh – inhibitors of HIF-2a; 786-0 RCC cells HIF-2a reporter, luciferase luminescence, overnight; inhibition, % at 18.8 µM; actives 0.72% (n = 360,000);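 active = inhibition of the luminescence signal of 40% or more relative to plate controls, in a single-dose primary screen at 18.75 µM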
Peg3 promoter – Peg3 promoter activity inhibition; actives 1.7% (n = 360,000); inhibition, % at 20 µM; AID 588405; HeLa PEG-Prom luciferase reporter, luminescence, overnight;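 active = inhibition of at least 50% at 20 µM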
CF NFkB block – blocks PAF-induced NF-kB reporter in cystic fibrosis cells. KKLEB NF-kB-GFP reporter, GFP fluorescence overnight. inhibition, % at 5 µM. actives 0.86% (n = 360,000). AID 588850;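 active = at least 50% inhibition at 5 µM, scaled per plate between neutral and stimulator controls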;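 note: PAF is a Pseudomonas aeruginosa culture filtrate used as stimulus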
KKLEB cytotox – counter-screen for CF NF-kB inhibitors: cytotoxicity; KKLEB CF airway cells viability, ATPlite luminescence, overnight; hits give low values; cells stimulated with P. aeruginosa culture filtrate; activity change (cytotoxicity), % at 5 µM; actives 0.36% (n = 360,000);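 active = corrected activity change at or below -50% at 5 µM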
MITF TRPM1 inh – inhibitors of MITF-driven TRPM1 promoter in melanoma cells | SK-MEL-5 TRPM1 promoter luciferase, 24 h | inhibition, % at 12.5 µM | actives 0.83% (n = 330,000);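 active = mean inhibition across replicates of 60% or more, whatever share of single replicates reaches that level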
Shn3 3UTR inh – inhibitors of Schnurri-3 3'UTR reporter in osteoblasts. Clone20 osteoblast Shn3 3'UTR firefly luciferase, 24 h. inhibition, % at 12.5 µM. actives 0.52% (n = 360,000). AID 588674;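 active = mean inhibition of at least 75% with every replicate also reaching 75%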
Of the large screens only hits and unclear results are named; the others gave an inactive call.

O=C(/C=C1\NC2(CCCC2)Cc2ccccc21)C(=O)N/N=C/c1ccc(O)c(O)c1	Peg3 promoter 57
O=P(CCCCCCCCCP(=O)(c1ccccc1)c1ccccc1)(c1ccccc1)c1ccccc1	Peg3 promoter 67, Shn3 3UTR inh 88
O=C(Oc1ccc(NC2=C(Cl)C(=O)c3ccccc3C2=O)cc1)c1ccc([N+](=O)[O-])cc1	Peg3 promoter 99, MITF TRPM1 inh 82
O=C(c1ccoc1)N1CCN(c2cc(-c3ccco3)nc3cc(-c4ccccc4)nn23)CC1	Peg3 promoter 74 (no result: MITF TRPM1 inh)
Cc1ccccc1NC(=O)Cc1c[nH]c2ccccc12	none
CC(=O)c1ccc(OCCCC(=O)OCC(=O)N2CCN(S(=O)(=O)c3ccc(C)cc3C)CC2)cc1	none
CCC(Oc1cc(Cl)ccc1Cl)C(=O)N1CCCN(C)CC1 (configuration not stated)	none
COc1ccccc1C(=O)NCCNc1nc2cc(C)cc(C)c2cc1C#N	none
COc1cccc2c1C(=O)c1c(O)c3c(c(O)c1C2=O)C[C@@](O)(C(=O)CO)C[C@@H]3O[C@H]1C[C@H](N)[C@H](O)[C@H](C)O1	Peg3 promoter 95, CF NFkB block 83, KKLEB cytotox -52, MITF TRPM1 inh 87, Shn3 3UTR inh 92
O=[N+]([O-])c1cc2no[n+]([O-])c2cc1N1CCCCC1	Peg3 promoter 99, MITF TRPM1 inh 80
O=C(NNC(=S)Nc1ccc(F)cc1)C1[C@H]2CCCC[C@@H]12 (some centres not stated)	none (no result: MITF TRPM1 inh, Shn3 3UTR inh)
O=C(CCN1C(=O)/C(=C/c2ccccc2Cl)SC1=S)N1CCOCC1	Peg3 promoter 76, CF NFkB block 72
CCOC(=O)C1CCN(S(=O)(=O)c2c(Cl)ccc3nonc23)CC1	HIF-2a inh 92, Peg3 promoter 112, CF NFkB block 90, MITF TRPM1 inh 93, Shn3 3UTR inh 96
Cc1nc(Nc2ccc(C(=O)O)cc2)nc(Nc2ccc(C(=O)O)cc2)c1[N+](=O)[O-]	none
COc1ccc(/C=C2\SC(=S)N(CCCC(=O)Nc3ccccn3)C2=O)cc1OC	HIF-2a inh 40.0
Cc1cc(SCC(=O)N/N=C/c2ccccc2C(=O)O)c(C)cc1Br	none
CC(=O)c1cccc(NS(=O)(=O)c2ccc(-c3cnc(C4CC4)o3)cc2)c1	Shn3 3UTR inh 85
Cc1[nH]c2c(C)cccc2c1CCNC(=O)c1ccc2c(c1[N+](=O)[O-])C(=O)c1ccccc1C2=O	Peg3 promoter 103
C[C@H](NC(=O)c1ncn2c1c(=O)[nH]c1ccc(Br)cc12)c1ccccc1	Peg3 promoter 100.3 (no result: MITF TRPM1 inh)
CC(C)CCNC(=O)C1(C)CCN1Cc1ccc(-c2ccccn2)cc1 (configuration not stated)	none (no result: MITF TRPM1 inh)
COC(=O)c1cc2c(n1S(=O)(=O)c1ccc(C)cc1)C(=O)C(=O)c1[nH]cc(C(=O)OCc3ccccc3)c1-2	Peg3 promoter 89, CF NFkB block 85, KKLEB cytotox -69, MITF TRPM1 inh 108, Shn3 3UTR inh 92
c1ccc(OC2CCCCC2N2CCOCC2)cc1 (configuration not stated)	none (no result: MITF TRPM1 inh)
c1ccc(CN2CCC(CNc3ncnc4ccccc34)C2)cc1 (configuration not stated)	none
COc1ccc(CCNC(=O)c2ccccc2NC(=O)CN2CCN(c3ccccc3O)CC2)cc1	Peg3 promoter 52
C=C[C@]1(C)C=C2CCC3[C@](C)(CCC[C@@]3(C)C(=O)O)C2CC1 (some centres not stated)	none
CCN(CC)CCNc1ccnc2cc(Cl)ccc12	none
O=S(=O)(c1ccc2c(c1)OCCO2)N1CCN(c2ncnc3sccc23)CC1	Shn3 3UTR inh 89
COc1ccc(C(=O)NC(=S)NNC(=O)c2ccc3ccccc3n2)cc1	Shn3 3UTR inh 90.2
O=C(CCCN1C(=O)/C(=C/c2cccs2)SC1=S)Nc1ccccc1O	none
Cc1csc(N2CCN(c3cc4c(cc3Cl)nc(-c3ccncc3)n4CCCN3CCCC3)CC2)n1	MITF TRPM1 inh 90
COC(=O)c1c(NC(=O)COC(=O)c2ccc(Cl)cc2[N+](=O)[O-])sc2c1CCCCC2	Peg3 promoter 71
CC(C)(C)OC(=O)NCCCC[C@H](NC(=O)c1[nH]cnc1C(=O)Nc1ccccc1)C(=O)OC(C)(C)C	Peg3 promoter 53
O=[N+]([O-])c1ccc(/C=N/Nc2ncccc2[N+](=O)[O-])s1	none
O=C(c1ccc(=O)[nH]c1)N1CCCc2ccccc21	none
N#C/C(=C(/O)COc1ccc(Cl)cc1)c1nc2ccccc2s1	CF NFkB block 50
O=C(CCC(=O)N1CCN(c2ccc(C(F)(F)F)cn2)CC1)c1cccs1	none
